IL1B secr inh – qHTS for Inhibitors of Inflammasome Signaling: IL-1-beta AlphaLISA Primary Screen. THP-1 LPS/ATP IL-1B secretion, AlphaLISA, 16 h; hits give low values. activity change, % at 57.5 µM. 360,000 compounds, 4.7% hits. AID 743279, 2014; in the data active = activity change below about -50%; inconclusive = mostly about -30% to -49%
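Secreted IL-1B measured by AlphaLISA bead assay after 16 h compound exposure of THP-1 cells; compounds (final up to 57.5 uM) added 1 h before LPS (250 ng/mL) and ATP (1.25 mM) stimulation; lower signal means less secretion.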
HT1080 IDH1KD tx – qHTS for induction of synthetic lethality in tumor cells producing 2HG: qHTS for the HT-1080-IDH1KD cell line; HT-1080 IDH1 knockdown viability, ATP luminescence, 48 h; Potency, µM (series often up to 46.1 µM), without a hit: top-dose activity, negative = toxicity, hits mostly cytotoxic; 360,000 compounds, 2% hits; AID 686971, 2013;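 also: potency is read from the fitted curve at half-maximal effect; 0% = DMSO wells and -100% = cell-free medium wells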
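Luminescent ATP read-out (CellTiter-Glo, 10 min at room temperature) after 48 h compound exposure at 37 °C gave viability of IDH1-knockdown HT-1080 cells. Activity was normalised to DMSO and cell-free wells, then fitted as concentration-response curves.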
HT1080NT lethal – qHTS for induction of synthetic lethality in tumor cells producing 2HG: qHTS for the HT-1080-NT fibrosarcoma cell line | Potency, µM (highest dose often 46.1 µM), without a hit: at the highest dose activity, negative = less viability, actives largely listed as cytotoxic | 360,000 compounds, 1.6% hits | AID 686970, 2013 | HT-1080-NT fibrosarcoma viability, CellTiter-Glo ATP luminescence, 48 h;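 also: NT is the 2HG producing partner of a matched IDH1 knockdown line; potency is read from the fitted curve at half-maximal effect; 0% = DMSO-treated cells and -100% = media-only wells without cells; nearly all actives have a fitted effect of over 55% in size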
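750 cells/well, RPMI + 5% FBS; 2 h settle, compound pin-transfer, 48 h at 37 degrees C. CellTiter-Glo 10 min RT, luminescence. Normalized to DMSO and media-only wells.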
DT40 TDP1 no CPT – qHTS for Inhibitors of human tyrosyl-DNA phosphodiesterase 1 (TDP1): qHTS in cells in absence of CPT; DT40 Tdp1-/- hTDP1 cells, no CPT, ATP luminescence, 48 h; Potency, µM (series often up to 46.2 µM), for inactives: at the highest dose activity change, negative = growth inhibition, actives largely listed as inhibitors; 420,000 compounds, 15% hits; AID 686978, 2013; also: potency is read from the fitted curve at half-maximal effect; nearly all actives have a fitted effect of over 55% in size
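Chicken DT40 Tdp1-/- cells stably complemented with human TDP1 were seeded at 400 cells/well with DMSO in place of 20 nM camptothecin. After compound pinning, cells grew at least 48 hr at 37 °C; viability read by CellTiter-Glo luminescence.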
12-LOX inh – Primary qHTS assay for inhibitors of human arachidonate 12S-lipoxygenase (ALOX12): Round 2; Polyunsaturated fatty acid lipoxygenase ALOX12 (Homo sapiens), P18054; purified 12hLO, xylenol orange hydroperoxide absorbance; Potency, µM (titrated, usually from 108 µM), without a hit: at the top dose activity change, negative = inhibition, hits mostly inhibitors; 580,000 compounds, 1.1% hits; AID 1671190, 2021; also: potency is read from the fitted curve at half-maximal effect
Target sequence (P18054 whole entry, looked up): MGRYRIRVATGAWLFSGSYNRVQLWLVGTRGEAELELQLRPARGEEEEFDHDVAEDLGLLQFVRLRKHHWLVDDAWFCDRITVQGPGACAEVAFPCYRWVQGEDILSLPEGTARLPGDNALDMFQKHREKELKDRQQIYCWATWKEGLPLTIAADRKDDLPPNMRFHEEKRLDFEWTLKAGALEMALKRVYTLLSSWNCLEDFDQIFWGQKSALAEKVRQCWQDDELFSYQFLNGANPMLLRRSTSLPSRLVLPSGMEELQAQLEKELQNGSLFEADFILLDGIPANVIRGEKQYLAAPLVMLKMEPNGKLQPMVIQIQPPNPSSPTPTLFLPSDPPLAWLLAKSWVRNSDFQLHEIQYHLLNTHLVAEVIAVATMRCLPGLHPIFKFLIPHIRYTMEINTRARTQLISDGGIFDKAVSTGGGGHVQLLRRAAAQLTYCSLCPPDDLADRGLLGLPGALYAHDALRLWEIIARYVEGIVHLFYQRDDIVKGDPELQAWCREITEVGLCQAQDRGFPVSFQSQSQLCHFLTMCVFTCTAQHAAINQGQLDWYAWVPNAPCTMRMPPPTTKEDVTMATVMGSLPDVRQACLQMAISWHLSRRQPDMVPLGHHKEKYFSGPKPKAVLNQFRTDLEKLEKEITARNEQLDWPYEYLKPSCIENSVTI
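Purified human 12hLO (150 nM final) in 25 mM Hepes, 0.01% Triton X-100, pH 7.0 was preincubated 15 min at room temperature with compound. Then 40 uM arachidonic acid was added, 30 min. Hydroperoxide was read by Fe-XO absorbance ratio 573/405 nm.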
DT40 TDP1 CPT – qHTS for Inhibitors of human tyrosyl-DNA phosphodiesterase 1 (TDP1): qHTS in cells in presence of CPT | AID 686979, 2013 | chicken DT40 Tdp1-/-;hTDP1 cells + 20 nM CPT, ATP luminescence, 48 h | Potency, µM (doses to about 46.2 µM), without a hit: at the highest dose activity change, negative = growth inhibition, hits mostly inhibitors | 420,000 compounds, 12% hits; also: potency is read from the fitted curve at half-maximal effect; nearly all actives have a fitted effect of over 55% in size
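Chicken DT40 Tdp1-/- cells stably complemented with human TDP1 were seeded at 400 cells/well in medium containing 20 nM camptothecin, exposed to pin-transferred compounds, and grown at 37 °C for at least 48 hr. Viability was read as ATP luminescence.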
Numbers without * were called inactive; i = inactive; ? = inconclusive; . = no result shown; [ ] = dose if it differs, or a comment. Only a selection was taken, and hits are over-represented in it overall. Unless noted, calls follow the shape of the dose curve; as a rule, active = well fitted curve in the direction sought with a large enough effect; inconclusive = small, poorly fitted or top-dose-only effect, or another doubt; inactive = no such curve, though single readings can be large; an effect the other way counts as inactive or inconclusive. Unless noted, % is scaled to controls: 0 for no effect and ±100 for the full control effect.

SMILES | IL1B secr inh | HT1080 IDH1KD tx | HT1080NT lethal | DT40 TDP1 no CPT | 12-LOX inh | DT40 TDP1 CPT
N=C(N)COc1cc(Cl)ccc1Cl | . | . | . | . | -3% | .
COc1ccc(Oc2c(C)oc3cc(OCC(N)=O)ccc3c2=O)cc1 | . | . | . | . | 5% | .
CCn1ncc(CN2C[C@@H](COC)[C@H](c3ccncc3)C2)c1C | . | . | . | . | 33% | .
Cn1cc(CN2C[C@H](C(=O)Nc3cccnc3)C[C@@H]2c2cccc(C(F)(F)F)c2)cn1 | . | . | . | . | 34%[176 µM] | .
CCOc1cc(/C=N/NC(=O)c2ccccc2-n2cccc2)ccc1O | 30 | ? | ? | ? | -6% | ?
CC(C)c1ccccc1OCC(=O)Nc1cc(C(F)(F)F)ccc1N1CCOCC1 | . | . | . | . | 2% | .
c1ccc(-c2nnc3sc(-c4cc5ccccc5o4)nn23)cc1 | -29 | ? | 18% | ? | 5% | 16µM*
CCn1c(CNC(=O)COc2ccc(C(C)C)cc2)nnc1SCC(=O)Nc1cc(F)ccc1C | -5 | ? | ? | ? | 22µM* | ?
CC(C)(C)c1ccc(C(=O)CC(Sc2ccc(Cl)cc2)C(=O)O)cc1 (configuration not stated) | -97* | 15µM* | 12µM* | 4.1µM* | ? | 3.3µM*
CCOc1ccc(-c2nc(N)ncc2Oc2ccc(OC)cc2)c(O)c1 | -87* | ? | 23µM* | 2% | 16µM* | -5%
CCCCN(C)CCN1C(=O)C2C(C(=O)Nc3ccc(C)cc3)C3C=CC2(O3)C1C(=O)NC1CCCCC1 (configuration not stated) | -54* | -4% | -4% | -22% | ? | 0%
COc1ccccc1NC(=O)c1nn(-c2ccccc2)c(=O)c2ccccc12 | . | . | . | . | 24% | .
CC(C)n1nc(C(=O)NC2CCS(=O)(=O)C2)c2ccccc2c1=O (configuration not stated) | . | . | . | . | 33% | .
Cc1cccc(OCCNc2cc(N3CCN(C)CC3)ccc2[N+](=O)[O-])c1 | ? | 16% | 2% | 23µM* | 12% | ?
O=C(Nc1ccc(Cl)cc1)C1CC(=O)N(c2n[nH]c3cccc(F)c23)C1 (configuration not stated) | . | . | . | . | 8% | .
Nc1ncncc1-c1ccc(F)cc1 | -12 | 1% | -11% | ? | 0% | -6%
CCOC(=O)N(C)c1c(CC)nc2c(OCc3cc(Cl)cc(Cl)c3)cccn12 | ? | ? | ? | 21µM* | 2% | ?
Cc1cc2nc3n(c(=O)c2n1CC(=O)NCc1ccccc1Cl)CCCCC3 | . | . | . | . | 7% | .
CC/C(=N/NC(=O)c1ccccc1O)c1c(C)[nH]n(-c2ccccc2)c1=O | 136 | 26µM* | ? | 1.8µM* | ? | 2.1µM*
CC(C)CCN(C(=O)CCCSc1nc2ccccc2[nH]1)c1c(N)n(Cc2ccccc2)c(=O)[nH]c1=O | -97* | -8% | 1% | -22% | -2% | -21%
COc1cc2c(cc1NC(C)=O)C(c1ccc(Oc3ccccc3)nc1)CC(=O)N2 (configuration not stated) | . | . | . | . | 10% | .
OCCNCCCCOc1ccc(OCc2ccccc2)cc1 | -81* | -29% | -28% | ? | 4% | ?
CCN(CC)c1nc(Nc2ccc([N+](=O)[O-])cc2)nc(N(CC)CC)n1 | -30 | 3% | -1% | 21µM* | -6% | 26µM*
S=C(NCc1ccco1)N1CCN(c2nc(-c3ccccc3)cs2)CC1 | -73* | -15% | -2% | ? | -3% | ?
NC(Cc1ccc(Cl)cc1)c1csc(Nc2cc(NCCCO)ncn2)n1 (configuration not stated) | -60* | ? | ? | 15µM* | ? | ?
SMILES | IL1B secr inh | HT1080 IDH1KD tx | HT1080NT lethal | DT40 TDP1 no CPT | 12-LOX inh | DT40 TDP1 CPT
COc1ccc2nc(NCCO)[nH]c2c1 | 30 | -1% | -3% | -15% | 33% | -4%
COc1ccc2[nH]cc(CCNc3nc(-c4ccc(N(C)C)cc4)nc4ccccc34)c2c1 | . | . | . | 23µM* | ? | 15µM*
CCOc1ccc(CCN2C(=S)N([C@@H](CC(C)C)CN3CCCC3CN3C(=S)NC[C@@H]3CC(C)C)C[C@@H]2CC(C)C)cc1 (some centres not stated) | 26 | 9% | 8% | 18µM* | ? | ?
Cc1cc(C(=O)N/N=C/c2cccnc2)c(C)o1 | 7 | 11% | 13% | -16% | i | -7%
Cc1oc2ccc(O)c(CN3CCN(Cc4ccccc4)CC3)c2c1C(=O)Nc1ccccc1 | . | . | . | ? | -18% | 23µM*
O=C(N/N=C/c1ccccc1F)C(=O)N1CCCCCC1 | 17 | 0% | 7% | 8% | -24% | 37%
C=C1CCN([C@@H](CC(C)C)C(=O)NCc2ccc(Cl)c(Cl)c2)S(=O)(=O)c2ccccc21 | -2 | -12% | ? | 16µM* | -10% | ?
Cn1c2ccccc2c(=O)c2ccc(C#Cc3ccc(N)cc3)cc21 | -28 | ? | ? | 16µM* | ? | ?
COc1cc(OC)c2c(c1)O/C(=C\c1ccccc1)C2=O | -10 | 6% | 7% | ? | 10% | ?
O=C(C1CCC(CNS(=O)(=O)c2cccs2)CC1)N1CCN(c2ccc(Cl)cc2)CC1 (configuration not stated) | -15 | 0% | ? | 4.1µM* | ? | 6.5µM*
O=C(NCc1ccccc1)C1CCC(CNS(=O)(=O)c2ccc(Br)s2)CC1 (configuration not stated) | . | . | . | -22% | -14% | -28%
O=C(Nc1cc(S(=O)(=O)N2CCOCC2)ccc1O)c1ccc(S(=O)(=O)N2CCCCC2)cc1 | -5 | 2% | 13% | ? | 5% | ?
COc1ccc(N2C(=O)C(CC(=O)Nc3ccc(F)cc3)N(CCC3=CCCCC3)C2=O)cc1 (configuration not stated) | . | . | . | 16µM* | ? | ?
CCCN(C)c1nccnc1OC1CCN(C(=O)C2CC2)C1 (configuration not stated) | . | . | . | . | 34% | .
CC1CCN(c2cc(=O)n(C3CCCCC3)c(=O)[nH]2)CC1 | 19 | 7% | -2% | -21% | 9%[57.4 µM] | ?
C#CCOCCOCCOCCNc1nc(N2CCN(C(=O)CCCCCCCCCCNC(=O)[C@@H](CCSC)n3cc(CCO)nn3)CC2)nc(N2CCN(C(=O)CCCCCCCCCCNC(=O)[C@H](CCSC)n3cc(CCO)nn3)CC2)n1 | ? | -1% | -20% | ? | 22% | 6.5µM*
CNC(=S)N1N=C(c2ccc(C)cc2)CC1c1cc(OC)ccc1OC (configuration not stated) | 0 | 21µM* | ? | 9.2µM* | -13% | ?
CCc1nc2ccc(C(=O)N(CC)CCN(C)C)cn2c1N(C)Cc1ccc(OC)cc1 | -24 | -2% | -4% | -18% | -22% | -17%
Fc1ccccc1Oc1nc(-c2ccncc2)nc2ccccc12 | -12 | -4% | 9% | 16µM* | 116% | ?
COc1ccc(CN(C(=O)c2ccc(OCC(C)C)cc2)C2CCS(=O)(=O)C2)cc1 (configuration not stated) | . | . | . | ? | -22% | 12µM*
COc1ccc(NC(=O)C2CCC(CNS(=O)(=O)c3ccc(Br)s3)CC2)cc1OC (configuration not stated) | . | . | . | -16% | ? | 3%
